High-throughput results as filed in PubChem BioAssay.
GLP-1R agonist – GLP-1 receptor (human) agonism | HEK293 GLP-1R CRE-luciferase, luminescence, 4-6 h; cells express a hypersensitive GLP-1R form | Potency, µM (highest dose often 45.6 µM), usual class: activators | 380,000 compounds, 0.007% hits | AID 624172
Target sequence (P43220 whole entry, looked up): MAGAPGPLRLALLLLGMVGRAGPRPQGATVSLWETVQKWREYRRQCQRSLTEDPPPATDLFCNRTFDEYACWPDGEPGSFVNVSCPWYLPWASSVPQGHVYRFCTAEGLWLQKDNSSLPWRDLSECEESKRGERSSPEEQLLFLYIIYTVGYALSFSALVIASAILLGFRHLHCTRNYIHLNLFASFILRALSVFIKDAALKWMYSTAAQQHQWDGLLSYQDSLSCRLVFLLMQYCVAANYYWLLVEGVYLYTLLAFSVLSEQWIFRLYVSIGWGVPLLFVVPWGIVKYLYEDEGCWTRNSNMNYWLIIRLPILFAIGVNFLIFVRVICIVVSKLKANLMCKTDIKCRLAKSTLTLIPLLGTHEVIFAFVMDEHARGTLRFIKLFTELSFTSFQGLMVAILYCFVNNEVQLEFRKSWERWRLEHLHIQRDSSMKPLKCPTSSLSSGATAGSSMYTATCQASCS
GLP1R cytotox – cytotoxic in the GLP-1 receptor inverse agonist counter-screen; HEK293 cAMP-luciferase reporter cells, luminescence, 24 h; Potency, µM (series often up to 38.3 µM), usual class: inhibitors; 410,000 compounds, 0.13% hits;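 note: loss of luciferase light is scored as toxicity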
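Cells in DMEM/10% Nu serum/1% pen-strep, 1536-well format. Pre-incubated 12 h, dosed with 23 nL compound, incubated a further 24 h. Luciferase detection, 12 min at room temp, luminescence.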
GLP1R inv ag – GLP-1 receptor (human) inverse agonism; AID 624417; Potency, µM (top dose mostly 38.3 µM), actives largely listed as inhibitors; 410,000 compounds, 1.6% hits; HEK293 GLP-1R CRE-luciferase, luminescence, 24 h; GLP-1R form is constitutively active; note: nearly all actives have a fitted effect of over 55% in size
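HEK293 cells stably co-expressing a cAMP-responsive luciferase reporter and constitutively active GLP-1R were seeded, incubated 12 h, then exposed to compounds for 24 h at 37 C. Luminescence was read 12 min after detection reagent; inverse agonists lower signal.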
A number is an active result; . = inactive; ? = inconclusive; / = not tested or not shown. Only some compounds are listed: those with a hit (about 1.7% of all), similar ones and a draw of the others. Calls come from the whole dose curve; as a rule, active = well fitted curve in the direction sought with a large enough effect; inconclusive = small, poorly fitted or top-dose-only effect, or another doubt; inactive = no such curve, though single readings can be large; an effect the other way counts as inactive or inconclusive.

SMILES | GLP-1R agonist | GLP1R cytotox | GLP1R inv ag
O=C1C=C(c2cc3ccccc3s2)CCC1 | . | . | 2.51µM
CN(C)CCN(C(=O)c1ccco1)c1nc2c(F)cc(F)cc2s1 | / | . | .
CCN1CCN(CCNC(=O)c2ccc3c(c2)N(Cc2cccc(Cl)c2)C(=O)c2ccccc2S3=O)CC1 (stereo not given) | . | . | ?
Cc1ccc(-c2nc3c4ccccc4[nH]c(=O)n3n2)cc1 | . | . | .
Cc1ccc(NC(=O)CCCc2nnc3n(C)c(=O)c4sccc4n23)cc1F | / | . | .
CC1(C)Cc2c(cnn2-c2ccccc2)C(=O)/C1=N\NC(=O)c1ccccc1 | . | . | .
Cc1ccc(-c2cc(C(=O)Nc3nccs3)c3ccccc3n2)c(C)c1 | . | . | ?
COc1ccc(C2=C(CN(C)C)C(c3ccccc3)c3ccccc3O2)cc1 (stereo not given) | . | ? | ?
Cc1cc(Nc2cccc(Cl)c2)nc2ccc(NC(=O)c3cncc(Br)c3)cc12 | . | ? | 2µM
COCc1cnc(C)nc1N | . | . | .
COc1ccc(C2CC(c3ccc4ccccc4c3)=NN2C(=O)CNC2CCCCC2)cc1 (stereo not given) | . | ? | ?
COc1ccccc1CNC(=O)c1cc2ccc3ccc(C)[nH]c3c2n1 | . | . | 10µM
CCOc1ccccc1/C=N\Nc1cnn(Cc2ccccc2)c(=O)c1Cl | . | . | 7.9µM
COc1ccc(CNC(=O)COC(=O)c2c(NC(C)=O)sc(C)c2C)cc1 | . | . | .
Cc1cccc(CNC(=O)Cn2ccc3cc(S(=O)(=O)N4CCCC4)ccc32)c1 | . | . | .
c1cc(-c2cc3nc(NC4CCCCC4)ccn3n2)ccc1OCCN1CCOCC1 | . | ? | ?
COc1ccc(/C=N/OCC(=O)NCC(C)C)c(OC)c1 | . | . | .
COc1ccccc1CNc1nc(Nc2ccccc2-n2cccn2)c2sccc2n1 | . | . | 3.2µM
CCOc1ccc(Nc2nc(C)c(NC(=O)c3cccc(OC)c3)c(Nc3ccc(OCC)cc3)n2)cc1 | . | . | ?
CCn1c2ccccc2c2cc(CN3CCN(Cc4ccc(OC)c(OC)c4)CC3)ccc21 | / | . | ?
COc1cc(C)ccc1NC(=O)Cc1csc(NC(=O)Nc2ccccc2OC)n1 | . | ? | 10µM
CN(C)S(=O)(=O)c1ccc(NC(=O)N2CCN(c3cccc(C(F)(F)F)c3)CC2)cc1 | . | . | 3.5µM
CCN1CCN(C(c2ccccc2Cl)c2c(O)cc(C)n(Cc3ccco3)c2=O)CC1 (stereo not given) | / | . | .
CC(/C=N/NC(=O)Cn1nccc1C)=C\c1ccc(C(C)C)cc1 | . | . | 11µM
CCOC(=O)N1CCN(S(=O)(=O)c2ccc(C(=O)N(CCN(CC)CC)c3nc4ccc(C)cc4s3)cc2)CC1 | . | . | ?
SMILES | GLP-1R agonist | GLP1R cytotox | GLP1R inv ag
O=C1NN(c2ccccc2)C(=O)C1=Cc1ccccc1 | . | ? | 4µM
CCOC(=O)C1(Cc2ccc(OC)cc2)CCN(C(=O)c2ccc3[nH]ccc3c2)CC1 | . | . | 4.5µM
COc1ccc(Cn2ccc3nc(C)c(C(=O)N4CCN(c5ccc(OC)cc5)CC4)cc3c2=O)cc1 | / | . | .
Cc1ccc(C2(c3ccccc3)NC(=O)N(CC(=O)NC3(C#N)CCCC3)C2=O)cc1C (stereo not given) | . | . | ?
Cc1cccc(N2CCN(C(=O)c3cc(COc4ccc(F)c(F)c4)on3)CC2)n1 | . | . | ?
CCc1nc2ccccc2n1CC(=O)N1CCN(S(=O)(=O)c2cccc(C(F)(F)F)c2)CC1 | . | . | .
CC(=O)c1ccc(-c2cccc([C@H]3[C@@H]4C=CC[C@@H](C)[C@@H]4C(=O)N3Cc3ccccc3)c2)cc1 | . | . | 10µM
CCOc1ccc2oc(C(=O)N3CCN(c4ccccc4OCC)CC3)c(C)c2c1 | . | . | 11µM
COc1cc(O)ccc1-c1nc2cc(C)ccn2c1Nc1ccccc1C | / | . | 10µM
Cc1ccc(C)c(OCCC(=O)NCCc2ccc(Cl)cc2)c1 | . | . | 10µM
C/C(=N\NC(=O)CN(c1ccccc1)S(C)(=O)=O)c1ccccc1O | . | . | 5.01µM
O=C(Cn1c(-c2cccs2)cc2ccccc21)NCCCN1CCN(c2cccc(Cl)c2)CC1 | / | . | .
COc1ccc(OCc2nc3c4c(-c5ccc(OC)cc5)c(-c5ccc(OC)cc5)oc4ncn3n2)cc1 | . | . | .
O=C(CCc1ccccc1)NC1CCS(=O)(=O)C1 (stereo not given) | . | . | .
Cc1ccc(C(C)C)cc1OCC(=O)NNC(=O)Nc1ccccc1 | . | . | 6.3µM
CC1=C(C(=O)OC2CCCC2)C(c2coc3ccc(C)cc3c2=O)C2=C(CCCC2=O)N1 (stereo not given) | . | . | .
CSc1ncnc2c1ncn2CCCN(C)Cc1ccco1 | . | . | .
COc1ccc(CNC(c2ccccc2)c2ccc(Cl)cc2)cc1 (stereo not given) | . | . | ?
COCCCn1c(=O)c2sccc2n2c(CCCC(=O)NC3CCC(C)CC3)nnc12 (stereo not given) | / | . | .
Cc1csc(NC(=O)c2c(-c3c(Cl)cccc3Cl)noc2C)n1 | . | . | 11µM
Cc1cnc(CN2CCc3c([nH]c4ccccc34)C2CC(C)C)[nH]1 (stereo not given) | . | . | ?
Cc1ccc(N(C)S(=O)(=O)c2cccc(C(=O)N(C)Cc3cnn(-c4ccccc4)c3)c2)cc1 | . | . | ?
CCc1nnc(N/N=C/c2cc(Br)c(O)cc2O)n1N | . | . | .
CC(C)C(c1nnnn1Cc1ccccc1)N1CCN(Cc2ccc3c(c2)OCO3)CC1 (stereo not given) | . | . | 8.91µM
COc1ccccc1OCc1ccc(C(=O)c2ccccc2)cc1 | . | . | ?
SMILES | GLP-1R agonist | GLP1R cytotox | GLP1R inv ag
c1ccc(CCn2nnnc2C(c2cccs2)N2CCN(Cc3ccc4c(c3)OCO4)CC2)cc1 (stereo not given) | . | ? | 7.08µM
COc1cc(C(=O)OCC(=O)N2CCCC2=O)cc(OC)c1C | . | . | .
CCc1ccc(CN2CCC(n3nccc3NC(=O)c3ccccc3C)CC2)cc1 | . | ? | 5.6µM
O=C(NCc1ccccc1)c1cccc(NC(=O)c2ccccc2)c1 | . | . | 8.9µM
O=S(=O)(NC1c2cccc3cccc(c23)C1N1CCN(CCO)CC1)c1ccccc1 (stereo not given) | . | ? | ?
CCc1ccc(C2CC(=O)c3c([nH]c(C(=O)OCC4CCCCC4)c3C)C2)cc1 (stereo not given) | / | . | .
Cc1ccc(NC(=O)CSCC(=O)N(C)Cc2c(F)cccc2Cl)cc1 | . | . | ?
CCCN(CCC)C(=O)Cc1coc2ccc3ccccc3c12 | . | . | 8.91µM
COc1ccnc(Oc2ccc(F)cc2)c1C(=O)N/C=N/OCc1c(Cl)cccc1Cl | . | . | 10µM
O=C(CCCN1C(=O)/C(=C/c2cccc(Br)c2)SC1=S)N1CCOCC1 | . | . | .
COc1ccc(-c2noc(CSc3nc(N)cc(=O)[nH]3)n2)cc1OC | / | . | .
CS(=O)(=O)c1ccc(SCC(=O)NC2CCS(=O)(=O)C2)c([N+](=O)[O-])c1 (stereo not given) | . | . | .
CC(C)=C1CCC(C)CC1=NNC(N)=S (stereo not given) | . | ? | ?
COCCc1ccc(OC2(C)CCN(Cc3ccc(OC)c4ccccc34)C2)cc1 (stereo not given) | . | . | ?
O=C1/C(=C\c2ccc(O)cc2)SC(=S)N1Cc1ccccc1 | . | . | 11µM
O=C(NNc1ccc(F)cc1F)C1CCC1 | . | ? | ?
COc1ccc(CCC(=O)NCc2ccc3c(c2)CCN3C(=O)c2ccc(C)cc2)cc1 | / | . | .
